# Assay results as given in the supplement of paper PMC4466140.
# How the values were obtained:
# Test in all cases: SPOT peptide array binding signal intensity (averaged, normalized) (arbitrary units (background-subtracted, floor 0; scale differs between SH3 domains)); higher = stronger binding of the SH3 domain to the peptide
# AgAbp1 = molecular target: AgAbp1
# Procedure, shortened: (§1)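 The binding signal is the normalized, background-subtracted spot intensity averaged over replicates; its arbitrary units differ between domains. It was obtained by incubating 10 μg/ml GST-fused SH3 domains from four yeast species overnight at 4°C in TBS-based blocking buffer on cellulose membranes with synthetic 15-mer peptides, cysteines replaced by serines, then detecting with anti-GST antibody, HRP anti-mouse secondary and luminol.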
# AgBbc1 = molecular target: AgBbc1
# Procedure, shortened: as §1
# AgBem1-D1 = molecular target: AgBem1-D1
# Procedure, shortened: as §1
# AgBzz1-D1 = molecular target: AgBzz1-D1
# Procedure, shortened: as §1
# AgBzz1-D2 = molecular target: AgBzz1-D2
# Procedure, shortened: as §1
# AgCyk3 = molecular target: AgCyk3
# Procedure, shortened: as §1
# AgFus1 = molecular target: AgFus1
# Procedure, shortened: as §1
# AgHof1 = molecular target: AgHof1
# Procedure, shortened: as §1
# AgHse1 = molecular target: AgHse1
# Procedure, shortened: as §1
# AgLsb1 = molecular target: AgLsb1
# Procedure, shortened: as §1
# AgLsb4 = molecular target: AgLsb4
# Procedure, shortened: as §1
# AgMyo5 = molecular target: AgMyo5
# Procedure, shortened: as §1
# AgNbp2 = molecular target: AgNbp2
# Procedure, shortened: as §1
# AgRvs167 = molecular target: AgRvs167
# Procedure, shortened: as §1
# AgSho1 = molecular target: AgSho1
# Procedure, shortened: as §1
# AgSla1-D1-D2 = molecular target: AgSla1-D1-D2
# Procedure, shortened: as §1
# AgSla1-D3 = molecular target: AgSla1-D3
# Procedure, shortened: as §1
# CaAbp1-D1 = molecular target: CaAbp1-D1
# Procedure, shortened: as §1
# CaAbp1-D2 = molecular target: CaAbp1-D2
# Procedure, shortened: as §1
# CaBbc1 = molecular target: CaBbc1
# Procedure, shortened: as §1
# CaBem1-D1 = molecular target: CaBem1-D1
# Procedure, shortened: as §1
# CaBzz1-D1 = molecular target: CaBzz1-D1
# Procedure, shortened: as §1
# CaBzz1-D2 = molecular target: CaBzz1-D2
# Procedure, shortened: as §1
# CaCyk3 = molecular target: CaCyk3
# Procedure, shortened: as §1
# CaFus1 = molecular target: CaFus1
# Procedure, shortened: as §1
# CaHof1 = molecular target: CaHof1
# Procedure, shortened: as §1
# CaHse1 = molecular target: CaHse1
# Procedure, shortened: as §1
# CaLsb1 = molecular target: CaLsb1
# Procedure, shortened: as §1
# CaLsb4 = molecular target: CaLsb4
# Procedure, shortened: as §1
# CaMyo5 = molecular target: CaMyo5
# Procedure, shortened: as §1
# CaNbp2 = molecular target: CaNbp2
# Procedure, shortened: as §1
# CaRvs167 = molecular target: CaRvs167
# Procedure, shortened: as §1
# CaRvs167-3 = molecular target: CaRvs167-3
# Procedure, shortened: as §1
# CaSho1 = molecular target: CaSho1
# Procedure, shortened: as §1
# CaSla1-D1-D2 = molecular target: CaSla1-D1-D2
# Procedure, shortened: as §1
# CaSla1-D3 = molecular target: CaSla1-D3
# Procedure, shortened: as §1
# ScAbp1 = molecular target: ScAbp1
# Procedure, shortened: as §1
# ScBbc1 = molecular target: ScBbc1
# Procedure, shortened: as §1
# ScBem1-D1 = molecular target: ScBem1-D1
# Procedure, shortened: as §1
# ScBzz1-D1 = molecular target: ScBzz1-D1
# Procedure, shortened: as §1
# ScBzz1-D2 = molecular target: ScBzz1-D2
# Procedure, shortened: as §1
# ScCyk3 = molecular target: ScCyk3
# Procedure, shortened: as §1
# ScFus1 = molecular target: ScFus1
# Procedure, shortened: as §1
# ScHof1 = molecular target: ScHof1
# Procedure, shortened: as §1
# ScHse1 = molecular target: ScHse1
# Procedure, shortened: as §1
# ScLsb1 = molecular target: ScLsb1
# Procedure, shortened: as §1
# ScLsb2 = molecular target: ScLsb2
# Procedure, shortened: as §1
# ScLsb3 = molecular target: ScLsb3
# Procedure, shortened: as §1
# ScLsb4 = molecular target: ScLsb4
# Procedure, shortened: as §1
# ScMyo3 = molecular target: ScMyo3
# Procedure, shortened: as §1
# ScMyo5 = molecular target: ScMyo5
# Procedure, shortened: as §1
# ScNbp2 = molecular target: ScNbp2
# Procedure, shortened: as §1
# ScPex13 = molecular target: ScPex13
# Procedure, shortened: as §1
# ScRvs167 = molecular target: ScRvs167
# Procedure, shortened: as §1
# ScSho1 = molecular target: ScSho1
# Procedure, shortened: as §1
# ScSla1-D1-D2 = molecular target: ScSla1-D1-D2
# Procedure, shortened: as §1
# ScSla1-D3 = molecular target: ScSla1-D3
# Procedure, shortened: as §1
# SpAbp1-D1 = molecular target: SpAbp1-D1
# Procedure, shortened: as §1
# SpBbc1 = molecular target: SpBbc1
# Procedure, shortened: as §1
# SpBzz1-D1 = molecular target: SpBzz1-D1
# Procedure, shortened: as §1
# SpBzz1-D2 = molecular target: SpBzz1-D2
# Procedure, shortened: as §1
# SpCyk3 = molecular target: SpCyk3
# Procedure, shortened: as §1
# SpHof1 = molecular target: SpHof1
# Procedure, shortened: as §1
# SpHof1-2 = molecular target: SpHof1-2
# Procedure, shortened: as §1
# SpHof1-3 = molecular target: SpHof1-3
# Procedure, shortened: as §1
# SpHse1 = molecular target: SpHse1
# Procedure, shortened: as §1
# SpLsb1 = molecular target: SpLsb1
# Procedure, shortened: as §1
# SpLsb4 = molecular target: SpLsb4
# Procedure, shortened: as §1
# SpMyo1 = molecular target: SpMyo1
# Procedure, shortened: as §1
# SpNbp2 = molecular target: SpNbp2
# Procedure, shortened: as §1
# SpPex13 = molecular target: SpPex13
# Procedure, shortened: as §1
# SpRvs167 = molecular target: SpRvs167
# Procedure, shortened: as §1
# SpSla1-D1-D2 = molecular target: SpSla1-D1-D2
# Procedure, shortened: as §1
# SpSla1-D3 = molecular target: SpSla1-D3
# Procedure, shortened: as §1
binder,measurement,setting,value
APPPPPRRATPEKKP,SPOT peptide array binding signal intensity,AgAbp1,79
same,SPOT peptide array binding signal intensity,AgBbc1,202
same,SPOT peptide array binding signal intensity,AgBem1-D1,24.5
same,SPOT peptide array binding signal intensity,AgBzz1-D1,84
same,SPOT peptide array binding signal intensity,AgBzz1-D2,29.5
same,SPOT peptide array binding signal intensity,AgCyk3,≤ 0
same,SPOT peptide array binding signal intensity,AgFus1,≤ 0
same,SPOT peptide array binding signal intensity,AgHof1,0.75
same,SPOT peptide array binding signal intensity,AgHse1,17
same,SPOT peptide array binding signal intensity,AgLsb1,17.5
same,SPOT peptide array binding signal intensity,AgLsb4,192
same,SPOT peptide array binding signal intensity,AgMyo5,4
same,SPOT peptide array binding signal intensity,AgNbp2,≤ 0
same,SPOT peptide array binding signal intensity,AgRvs167,209
same,SPOT peptide array binding signal intensity,AgSho1,1.5
same,SPOT peptide array binding signal intensity,AgSla1-D1-D2,≤ 0
same,SPOT peptide array binding signal intensity,AgSla1-D3,1.5
same,SPOT peptide array binding signal intensity,CaAbp1-D1,62
same,SPOT peptide array binding signal intensity,CaAbp1-D2,58
same,SPOT peptide array binding signal intensity,CaBbc1,368
same,SPOT peptide array binding signal intensity,CaBem1-D1,1
same,SPOT peptide array binding signal intensity,CaBzz1-D1,1050
same,SPOT peptide array binding signal intensity,CaBzz1-D2,156
same,SPOT peptide array binding signal intensity,CaCyk3,18.5
same,SPOT peptide array binding signal intensity,CaFus1,52.5
same,SPOT peptide array binding signal intensity,CaHof1,73
same,SPOT peptide array binding signal intensity,CaHse1,3
same,SPOT peptide array binding signal intensity,CaLsb1,≤ 0
same,SPOT peptide array binding signal intensity,CaLsb4,1860
same,SPOT peptide array binding signal intensity,CaMyo5,2.5
KKEKKPPKIPKKVYT,SPOT peptide array binding signal intensity,AgAbp1,2950
same,SPOT peptide array binding signal intensity,AgBbc1,9.5
same,SPOT peptide array binding signal intensity,AgBem1-D1,8
same,SPOT peptide array binding signal intensity,AgBzz1-D1,253
same,SPOT peptide array binding signal intensity,AgBzz1-D2,43
same,SPOT peptide array binding signal intensity,AgCyk3,≤ 0
same,SPOT peptide array binding signal intensity,AgFus1,1
same,SPOT peptide array binding signal intensity,AgHof1,29.2
same,SPOT peptide array binding signal intensity,AgHse1,35.5
same,SPOT peptide array binding signal intensity,AgLsb1,≤ 0
same,SPOT peptide array binding signal intensity,AgLsb4,1.5
same,SPOT peptide array binding signal intensity,AgMyo5,≤ 0
same,SPOT peptide array binding signal intensity,AgNbp2,19
same,SPOT peptide array binding signal intensity,AgRvs167,2.5
same,SPOT peptide array binding signal intensity,AgSho1,5
same,SPOT peptide array binding signal intensity,AgSla1-D1-D2,≤ 0
same,SPOT peptide array binding signal intensity,AgSla1-D3,4.5
same,SPOT peptide array binding signal intensity,CaAbp1-D1,892
same,SPOT peptide array binding signal intensity,CaAbp1-D2,1670
same,SPOT peptide array binding signal intensity,CaBbc1,88.5
same,SPOT peptide array binding signal intensity,CaBem1-D1,28
same,SPOT peptide array binding signal intensity,CaBzz1-D1,1950
same,SPOT peptide array binding signal intensity,CaBzz1-D2,2760
same,SPOT peptide array binding signal intensity,CaCyk3,≤ 0
same,SPOT peptide array binding signal intensity,CaFus1,99
same,SPOT peptide array binding signal intensity,CaHof1,1
same,SPOT peptide array binding signal intensity,CaHse1,110
same,SPOT peptide array binding signal intensity,CaLsb1,0.25
same,SPOT peptide array binding signal intensity,CaLsb4,≤ 0
same,SPOT peptide array binding signal intensity,CaMyo5,1.5
same,SPOT peptide array binding signal intensity,CaNbp2,10
same,SPOT peptide array binding signal intensity,CaRvs167,2
same,SPOT peptide array binding signal intensity,CaRvs167-3,4.5
same,SPOT peptide array binding signal intensity,CaSho1,13
same,SPOT peptide array binding signal intensity,CaSla1-D1-D2,79
same,SPOT peptide array binding signal intensity,CaSla1-D3,≤ 0
same,SPOT peptide array binding signal intensity,ScAbp1,901
same,SPOT peptide array binding signal intensity,ScBbc1,1
same,SPOT peptide array binding signal intensity,ScBem1-D1,16
same,SPOT peptide array binding signal intensity,ScBzz1-D1,98
same,SPOT peptide array binding signal intensity,ScBzz1-D2,9.5
same,SPOT peptide array binding signal intensity,ScCyk3,≤ 0
same,SPOT peptide array binding signal intensity,ScFus1,≤ 0
same,SPOT peptide array binding signal intensity,ScHof1,1.5
same,SPOT peptide array binding signal intensity,ScHse1,91
same,SPOT peptide array binding signal intensity,ScLsb1,4.75
same,SPOT peptide array binding signal intensity,ScLsb2,2
same,SPOT peptide array binding signal intensity,ScLsb3,256
same,SPOT peptide array binding signal intensity,ScLsb4,≤ 0
same,SPOT peptide array binding signal intensity,ScMyo3,≤ 0
same,SPOT peptide array binding signal intensity,ScMyo5,4.25
same,SPOT peptide array binding signal intensity,ScNbp2,2
same,SPOT peptide array binding signal intensity,ScPex13,11
same,SPOT peptide array binding signal intensity,ScRvs167,2
same,SPOT peptide array binding signal intensity,ScSho1,109
same,SPOT peptide array binding signal intensity,ScSla1-D1-D2,10
same,SPOT peptide array binding signal intensity,ScSla1-D3,14.5
same,SPOT peptide array binding signal intensity,SpAbp1-D1,396
same,SPOT peptide array binding signal intensity,SpBbc1,3.5
same,SPOT peptide array binding signal intensity,SpBzz1-D1,158
same,SPOT peptide array binding signal intensity,SpBzz1-D2,0.75
same,SPOT peptide array binding signal intensity,SpCyk3,≤ 0
same,SPOT peptide array binding signal intensity,SpHof1,1.75
same,SPOT peptide array binding signal intensity,SpHof1-2,1
same,SPOT peptide array binding signal intensity,SpHof1-3,6.25
same,SPOT peptide array binding signal intensity,SpHse1,1.5
same,SPOT peptide array binding signal intensity,SpLsb1,55
same,SPOT peptide array binding signal intensity,SpLsb4,≤ 0
same,SPOT peptide array binding signal intensity,SpMyo1,3.25
same,SPOT peptide array binding signal intensity,SpNbp2,≤ 0
same,SPOT peptide array binding signal intensity,SpPex13,≤ 0
same,SPOT peptide array binding signal intensity,SpRvs167,8.33
same,SPOT peptide array binding signal intensity,SpSla1-D1-D2,4
same,SPOT peptide array binding signal intensity,SpSla1-D3,3.5
